# Measured values taken from PubChem BioAssay (NCATS).
# Inconclusive results are not listed. Values without a mark were called inactive. Activity calls are given as the source filed them. The call rests on the fitted dose curve; in most records, active means well fitted cell-killing curve with a large enough effect; inconclusive means small, poorly fitted or top-dose-only effect, or effect the other way; inactive means no such curve, though single readings can be large or run the other way.
# Tests used:
# [1] = Quantitative High-Throughput drug screen in 47 multiple myeloma cell lines against the NCATS MIPE library collection: MM1R_ATCC cell viability assay (AID 1918981); further: nearly all actives have a fitted effect of over 35% in size
# Method in brief: (§1)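 ATP-based luminescence (CellTiter-Glo, 5 min RT incubation) quantified surviving cells following two days' treatment with MIPE 4.0 agents at 37 °C, 5% CO2.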
# [2] = Quantitative High-Throughput drug screen in 47 multiple myeloma cell lines against the NCATS MIPE library collection: LP1_DSMZ cell viability assay (AID 1918982); further: nearly all actives have a fitted effect of over 35% in size
# Method in brief: as §1
# [3] = Quantitative High-Throughput drug screen in 47 multiple myeloma cell lines against the NCATS MIPE library collection: KMS28PE_JCRB cell viability assay (AID 1918983); further: nearly all actives have a fitted effect of over 35% in size
# Method in brief: as §1
# [4] = Quantitative High-Throughput drug screen in 47 multiple myeloma cell lines against the NCATS MIPE library collection: L363_DSMZ cell viability assay (AID 1918984); further: nearly all actives have a fitted effect of over 40% in size
# Method in brief: as §1
# [5] = Quantitative High-Throughput drug screen in 47 multiple myeloma cell lines against the NCATS MIPE library collection: KMS34_JCRB cell viability assay (AID 1918985); further: nearly all actives have a fitted effect of over 40% in size
# Method in brief: as §1
# [6] = Quantitative High-Throughput drug screen in 47 multiple myeloma cell lines against the NCATS MIPE library collection: OCIMY7_PLB cell viability assay (AID 1918987); settings: OCI-MY7 myeloma viability, CellTiter-Glo ATP, 48 h; viability (% of DMSO): at 45.8 µM (top of the series); further: nearly all actives have a fitted effect of over 65% in size
# Method in brief: as §1
# [7] = Quantitative High-Throughput drug screen in 47 multiple myeloma cell lines against the NCATS MIPE library collection: OPM1_PLB cell viability assay (AID 1918989); further: nearly all actives have a fitted effect of over 40% in size
# Method in brief: as §1
# [8] = Quantitative High-Throughput drug screen in 47 multiple myeloma cell lines against the NCATS MIPE library collection: U266_ATCC cell viability assay (AID 1919864); further: nearly all actives have a fitted effect of over 35% in size;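 on viability (% of DMSO control): 0% = media-only wells without cells and 100% = DMSO-only wells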
# Method in brief: as §1
# [9] = Quantitative High-Throughput drug screen in 47 multiple myeloma cell lines against the NCATS MIPE library collection: XG1_PLB cell viability assay (AID 1919866); further: nearly all actives have a fitted effect of over 35% in size
# Method in brief: as §1
# [10] = Quantitative High-Throughput drug screen in 47 multiple myeloma cell lines against the NCATS MIPE library collection: VP6_DJ cell viability assay (AID 1919867); further: nearly all actives have a fitted effect of over 40% in size;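 on viability (% of DMSO): 100% = DMSO-only wells and 0% = wells with media alone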
# Method in brief: as §1
# [11] = Quantitative High-Throughput drug screen in 47 multiple myeloma cell lines against the NCATS MIPE library collection: UTMC2_PLB cell viability assay (AID 1919868); settings: CellTiter-Glo ATP luminescence, 48 h; viability (% of DMSO control): at 45.8 µM (top of the series); further: nearly all actives have a fitted effect of over 55% in size;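 on viability (% of DMSO control): 100% = DMSO-only wells and 0% = media-only wells without cells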
# Method in brief: as §1
# [12] = Quantitative High-Throughput drug screen in 47 multiple myeloma cell lines against the NCATS MIPE library collection: PE2_PLB cell viability assay (AID 1919869); further: nearly all actives have a fitted effect of over 35% in size
# Method in brief: as §1
# [13] = Quantitative High-Throughput drug screen in 47 multiple myeloma cell lines against the NCATS MIPE library collection: PCM6_Riken cell viability assay (AID 1919870); further: nearly all actives have a fitted effect of over 30% in size
# Method in brief: as §1
# [14] = Quantitative High-Throughput drug screen in 47 multiple myeloma cell lines against the NCATS MIPE library collection: RPMI8226_ATCC cell viability assay (AID 1919871); further: nearly all actives have a fitted effect of over 30% in size
# Method in brief: as §1
# [15] = Quantitative High-Throughput drug screen in 47 multiple myeloma cell lines against the NCATS MIPE library collection: OPM2_DSMZ cell viability assay (AID 1919872); further: nearly all actives have a fitted effect of over 30% in size
# Method in brief: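 Primary qHTS used for cherry-picking: cells at 500/well, library compounds for 48 h (37C, 5% CO2), luminescent ATP assay.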
# [16] = Quantitative High-Throughput drug screen in 47 multiple myeloma cell lines against the NCATS MIPE library collection: KMS11_JCRBsus cell viability assay (AID 1919873); further: nearly all actives have a fitted effect of over 50% in size
# Method in brief: as §1
# [17] = Quantitative High-Throughput drug screen in 47 multiple myeloma cell lines against the NCATS MIPE library collection: KMS28BM_JCRB cell viability assay (AID 1919874); further: nearly all actives have a fitted effect of over 35% in size
# Method in brief: as §1
# [18] = Quantitative High-Throughput drug screen in 47 multiple myeloma cell lines against the NCATS MIPE library collection: OCIMY5_PLB cell viability assay (AID 1918988); further: nearly all actives have a fitted effect of over 65% in size
# Method in brief: as §1
# [19] = Quantitative High-Throughput drug screen in 47 multiple myeloma cell lines against the NCATS MIPE library collection: XG6_PLB cell viability assay (AID 1919865); further: nearly all actives have a fitted effect of over 40% in size
# Method in brief: as §1
# [20] = Quantitative High-Throughput drug screen in 47 multiple myeloma cell lines against the NCATS MIPE library collection: SKMM1_PLB cell viability assay (AID 1919863); settings: SKMM1 myeloma viability, CellTiter-Glo ATP, 48 h; viability: active compounds read low; further: nearly all actives have a fitted effect of over 35% in size
# Method in brief: as §1
# Potency means the concentration at half of the fitted maximal effect.
structure (smiles),measurement,setting,value
CCOC(=O)N1CCN([N+]([O-])=NOc2ccc([N+](=O)[O-])cc2C#N)CC1,Potency,[1],1320 nM (active)
same,Potency,[2],2640 nM (active)
same,Potency,[3],1180 nM (active)
same,Potency,[4],590 nM (active)
same,Potency,[5],526 nM (active)
same,Potency,[6],590 nM (active)
same,Potency,[7],418 nM (active)
same,Potency,[8],833 nM (active)
same,Potency,[9],372 nM (active)
same,Potency,[10],743 nM (active)
same,Potency,[11],526 nM (active)
same,Potency,[12],743 nM (active)
same,Potency,[13],469 nM (active)
same,Potency,[14],1050 nM (active)
same,Potency,[15],935 nM (active)
same,Potency,[16],662 nM (active)
same,Potency,[17],935 nM (active)
Nc1cccc2c1C(=O)N(C1CCC(=O)NC1=O)C2=O (centres undefined),Potency,[1],2090 nM (active)
same,Potency,[2],inactive
same,Potency,[3],83.3 nM (active)
same,Potency,[4],inactive
same,Potency,[5],2.1 nM (active)
same,Potency,[18],10500 nM (active)
same,Potency,[8],inactive
same,Potency,[19],inactive
same,Potency,[12],inactive
same,Potency,[13],inactive
same,Potency,[15],1.2 nM (active)
same,Potency,[17],inactive
COc1cc(C)c(C=CC(C)=CC=CC(C)=CC(=O)O)c(C)c1C,Potency,[1],inactive
same,Potency,[2],inactive
same,Potency,[3],inactive
same,Potency,[4],inactive
same,Potency,[5],inactive
same,viability,[20],132%
same,Potency,[8],inactive
same,Potency,[19],inactive
same,Potency,[9],inactive
same,Potency,[14],1480 nM (active)
same,Potency,[15],inactive
same,Potency,[16],inactive
same,Potency,[17],inactive
COC1=C2C[C@@H](C)C[C@H](OC)[C@@H](O)[C@@H](C)C=C(C)[C@H](OC(N)=O)[C@@H](OC)C=CC=C(C)C(=O)NC(=CC1=O)C2=O,Potency,[1],37.2 nM (active)
same,Potency,[2],1180 nM (active)
same,Potency,[3],132 nM (active)
same,Potency,[4],7430 nM (active)
same,Potency,[5],166 nM (active)
same,Potency,[6],74.3 nM (active)
same,Potency,[18],37.2 nM (active)
same,Potency,[20],2090 nM (active)
same,Potency,[8],132 nM (active)
same,Potency,[19],332 nM (active)
same,Potency,[9],209 nM (active)
same,Potency,[10],132 nM (active)
same,Potency,[11],209 nM (active)
same,Potency,[12],296 nM (active)
same,Potency,[13],148 nM (active)
same,Potency,[14],105 nM (active)
same,Potency,[15],332 nM (active)
same,Potency,[16],83.3 nM (active)
same,Potency,[17],93.5 nM (active)
O=C1CSC(=O)N1C(CCc1ccncc1)COc1ccc(-c2cccc([N+](=O)[O-])c2)cc1 (centres undefined),Potency,[1],2350 nM (active)
same,Potency,[2],5900 nM (active)
same,Potency,[3],9350 nM (active)
same,Potency,[4],inactive
same,Potency,[5],8330 nM (active)
same,Potency,[6],20900 nM (active)
same,Potency,[18],2350 nM (active)
same,Potency,[7],16600 nM (active)
same,Potency,[8],8330 nM (active)
same,Potency,[19],13200 nM (active)
same,Potency,[10],4180 nM (active)
same,Potency,[12],16600 nM (active)
same,Potency,[14],7430 nM (active)
same,Potency,[16],11800 nM (active)
C=C(C)[C@@H]1CC[C@]2(C(=O)O)CC[C@]3(C)[C@H](CC[C@@H]4[C@@]5(C)CC[C@H](O)C(C)(C)[C@@H]5CC[C@]43C)[C@@H]12,Potency,[1],inactive
same,Potency,[2],inactive
same,Potency,[3],3720 nM (active)
same,Potency,[4],inactive
same,Potency,[5],inactive
same,Potency,[18],5900 nM (active)
same,Potency,[7],inactive
same,Potency,[20],935 nM (active)
same,Potency,[19],2960 nM (active)
same,Potency,[9],inactive
same,Potency,[10],7430 nM (active)
same,Potency,[12],inactive
same,Potency,[14],5260 nM (active)
same,Potency,[15],inactive
same,Potency,[16],inactive
same,Potency,[17],inactive
C#C[C@]1(O)CC[C@@H]2[C@@H]3CCC4=CC(=O)CC[C@@H]4[C@H]3CC[C@@]21CC,Potency,[1],inactive
same,Potency,[2],inactive
same,Potency,[3],inactive
same,Potency,[4],8.3 nM (active)
same,Potency,[5],inactive
same,Potency,[6],inactive
same,Potency,[18],18700 nM (active)
same,Potency,[8],inactive
same,Potency,[19],inactive
same,Potency,[9],inactive
same,Potency,[11],inactive
same,Potency,[12],inactive
same,Potency,[13],inactive
same,Potency,[17],inactive
CC(=O)O[C@@]12CO[C@H]1C[C@H](O)[C@@]1(C)C(=O)[C@H](O)C3=C(C)[C@@H](OC(=O)C(O)[C@@H](NC(=O)OC(C)(C)C)c4ccccc4)C[C@@](O)([C@@H](OC(=O)c4ccccc4)[C@@H]21)C3(C)C (some centres undefined),Potency,[1],inactive
same,Potency,[2],inactive
same,Potency,[3],inactive
same,Potency,[4],inactive
same,Potency,[5],inactive
same,Potency,[6],inactive
same,Potency,[18],inactive
same,Potency,[7],inactive
same,viability,[20],60%
same,Potency,[19],inactive
same,Potency,[10],inactive
same,Potency,[11],inactive
same,Potency,[12],inactive
same,Potency,[13],inactive
same,Potency,[15],inactive
same,Potency,[16],inactive
same,Potency,[17],inactive
COc1ccc2c(c1OC)C(=O)OC2[C@H]1c2c(cc3c(c2OC)OCO3)CCN1C (some centres undefined),Potency,[1],418 nM (active)
same,Potency,[2],132 nM (active)
same,Potency,[3],52.6 nM (active)
same,Potency,[4],74.3 nM (active)
same,Potency,[5],37.2 nM (active)
same,Potency,[18],23.5 nM (active)
same,Potency,[7],469 nM (active)
same,Potency,[20],23.5 nM (active)
same,Potency,[8],1660 nM (active)
same,Potency,[19],46.9 nM (active)
same,Potency,[9],41.8 nM (active)
same,Potency,[10],74.3 nM (active)
same,Potency,[11],132 nM (active)
same,Potency,[12],372 nM (active)
same,Potency,[13],469 nM (active)
same,Potency,[14],3720 nM (active)
same,Potency,[16],26.4 nM (active)
same,Potency,[17],20.9 nM (active)
Nc1nc(N)c2nc(-c3cccc(O)c3)c(-c3cccc(O)c3)nc2n1,Potency,[1],18700 nM (active)
same,Potency,[2],23500 nM (active)
same,Potency,[3],26400 nM (active)
same,Potency,[4],3720 nM (active)
same,Potency,[5],14800 nM (active)
same,Potency,[6],372 nM (active)
same,Potency,[18],18700 nM (active)
same,Potency,[7],9350 nM (active)
same,Potency,[8],18700 nM (active)
same,Potency,[19],3320 nM (active)
same,Potency,[9],4180 nM (active)
same,Potency,[10],3320 nM (active)
same,Potency,[12],2960 nM (active)
same,Potency,[13],2640 nM (active)
